Common to all, as to test: NCI-60 one-dose screen, 48 h (100 = growth as untreated, 0 = no growth, -100 = all killed)
One experiment concerns NCI-H23 lung. Conditions: 10 µM unless noted.
Another experiment deals with NCI-H322M lung. Conditions: 10 µM unless noted.
Another experiment relates to HOP-62 NSCLC. Conditions: 10 µM unless noted.
The subject of another experiment is NCI-H460 lung. Conditions: 10 µM unless noted.
In the next experiment the test system is HOP-92 NSCLC. Conditions: 10 µM.
In the next experiment the test system is NCI-H522 lung. Conditions: 10 µM.
The subject of the next experiment is A549/ATCC NSCLC. Conditions: 10 µM unless noted.
For the next experiment, the system named is 786-0 renal. Conditions: 10 µM unless noted.
The subject of another experiment is COLO 205 colon. Conditions: 10 µM unless noted.
For a further experiment, the system named is NCI-H226 lung. Conditions: 10 µM unless noted.

“And” between values parts separate entries of the source, which are not always exact repeats. Identical values can stand only once. The panel holds about 83,000 compounds, 20% with a hit somewhere; the sample as a whole holds those more often.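 Assay: single dose, 48 h. Readout: percent growth (0 = no net growth; negative = cell death). Active: <10.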 Unmarked numbers belong to inactive results. The source made the active and inactive calls.

For `Cc1cc(-c2ccc(N=Nc3ccc4c(S(=O)(=O)O)cc(S(=O)(=O)O)c(N)c4c3O)c(C)c2)ccc1N=Nc1ccc2c(S(=O)(=O)O)cc(S(=O)(=O)O)c(N)c2c1O`, the growth in the experiment with NCI-H23 lung was 81.7%; with NCI-H322M lung it was 119%; in the experiment with HOP-62 NSCLC, 95.7%; in the experiment on NCI-H460 lung, 111%; with HOP-92 NSCLC, 67.1%; in the experiment on NCI-H522 lung, 85.6%. In addition, the values for the growth with A549/ATCC NSCLC, with 786-0 renal and in the experiment on COLO 205 colon were 92.7%, 101% and 111%, respectively.

Regarding `CC(=O)OCC1OC(OC(C)=O)C(OC(C)=O)C(OC(C)=O)C1OC(C)=O` (configuration not stated), the growth was 107% and 95.6% with NCI-H23 lung; 111% and 101% with NCI-H322M lung; 83.4% with HOP-62 NSCLC; 112% and 104% with NCI-H460 lung; 102% and 98.9% in the experiment on HOP-92 NSCLC; 103% in the experiment with NCI-H522 lung. The growth was 103% and 96.6% with A549/ATCC NSCLC; 102% and 106% with 786-0 renal; 104% and 107% in the experiment on COLO 205 colon.

For `C/C(=C\c1ccccc1)c1ccccn1`, the growth was 107% in the experiment with NCI-H23 lung; 90.9% with NCI-H226 lung; 105% with HOP-62 NSCLC; 105% in the experiment on NCI-H460 lung; 105% in the experiment with HOP-92 NSCLC; 109% with NCI-H522 lung. The growth was 115% in the experiment on A549/ATCC NSCLC, 104% in the experiment on 786-0 renal and 114% in the experiment on COLO 205 colon.

As for `CCc1cc(C)cc(O)c1`, the growth in the experiment with NCI-H23 lung was 107%; with NCI-H226 lung it was 99.4%; with NCI-H322M lung, 105%; with HOP-62 NSCLC, 106%; with NCI-H460 lung it was 110%; in the experiment with HOP-92 NSCLC it was 91.7%. For the same compound, the growth with NCI-H522 lung was 90.1%; in the experiment with A549/ATCC NSCLC it was 108%; in the experiment with 786-0 renal, 104%; in the experiment on COLO 205 colon, 116%.

In the case of `CN(C)c1ccc(/C=C\C(=O)c2ccccc2)cc1`, the growth in the experiment on NCI-H23 lung was 98.4% and 91% and 97.5%; in the experiment on NCI-H226 lung, 92.6% and 98.6% and 101%; in the experiment on NCI-H322M lung, 97.2% and 103% and 88.5%; with HOP-62 NSCLC, 102% and 101%; with NCI-H460 lung, 102% and 99.8% and 104%; in the experiment with HOP-92 NSCLC, 103% and 99.8% and 86.1%. Moreover, the growth in the experiment with NCI-H522 lung was 64.3% and 60.4% and 52.7%; in the experiment with A549/ATCC NSCLC, 67% and 79.8% and 82.4%; with 786-0 renal it was 90.9% and 89.7% and 80.8%; in the experiment on COLO 205 colon it was 104% and 99.2%.

On to `O=c1n(CC2CO2)c(=O)n(CC2CO2)c(=O)n1CC1CO1` (configuration not stated), for which the growth in the experiment on NCI-H23 lung was 69.2%; in the experiment with NCI-H226 lung it was 80.1%; in the experiment on NCI-H322M lung, 70.4%; in the experiment on HOP-62 NSCLC, 57%; with NCI-H460 lung it was 19.2%; in the experiment with HOP-92 NSCLC it was 75.9%. For the same compound, the growth is 45.1% in the experiment on NCI-H522 lung, 44.3% in the experiment on A549/ATCC NSCLC, 44.7% in the experiment with 786-0 renal and 74.8% with COLO 205 colon.

In the case of `Cc1ccc(S(=O)(=O)c2ccccc2)cc1`, the growth in the experiment with NCI-H23 lung was 54.5%; in the experiment with NCI-H226 lung it was 85.6%; with HOP-62 NSCLC, 44.2%; with NCI-H460 lung, 20.7%; in the experiment with HOP-92 NSCLC it was 58.7%; in the experiment on A549/ATCC NSCLC, 41.7%. In the experiment on COLO 205 colon, the growth was 18.4%.

Turning to `Cc1cc2ccccc2cn1`, the growth in the experiment on NCI-H23 lung was 97.1% and 114%; with NCI-H226 lung, 95.7% and 96%; in the experiment with NCI-H322M lung it was 101% and 98.4%; in the experiment on HOP-62 NSCLC it was 101%; in the experiment on NCI-H460 lung, 107% and 108%; with HOP-92 NSCLC, 94.4% and 101%. In addition, the growth was 109% in the experiment with NCI-H522 lung; 101% and 118% in the experiment on A549/ATCC NSCLC; 105% and 111% in the experiment with 786-0 renal; 110% and 119% in the experiment on COLO 205 colon.

For the compound `NN1CCOC(c2ccccc2)C1` (configuration not stated), the growth in the experiment on NCI-H23 lung is 104%; in the experiment on NCI-H226 lung, 99.4%; in the experiment with HOP-62 NSCLC it was 99.6%; in the experiment with NCI-H460 lung, 115%; in the experiment on NCI-H522 lung, 125%; in the experiment with A549/ATCC NSCLC, 104%. Further, the growth in the experiment on 786-0 renal is 103%; in the experiment with COLO 205 colon, 107%.

With `CC(C)C(C)(C)c1ccc(O)cc1`, the growth in the experiment on NCI-H23 lung is 103%; in the experiment on NCI-H226 lung, 99.3%; with NCI-H322M lung, 102%; in the experiment with HOP-62 NSCLC it was 104%; in the experiment on NCI-H460 lung, 104%; with NCI-H522 lung, 99.7%. Besides, the growth was 102% in the experiment on A549/ATCC NSCLC and 108% in the experiment with COLO 205 colon.

On to `Oc1ccc(Cc2ccccc2Cl)c(O)c1`, for which the growth is 89.5% in the experiment on NCI-H23 lung; 86.5% with NCI-H322M lung; 91.9% in the experiment on HOP-62 NSCLC; 101% with NCI-H460 lung; 89.4% with HOP-92 NSCLC; 94.7% in the experiment with NCI-H522 lung. Also, the values for the growth in the experiment with A549/ATCC NSCLC, in the experiment with 786-0 renal and in the experiment with COLO 205 colon were 98.8%, 102% and 106%, respectively.

On to `CCCCCCCCCCCCCCCc1ccc(N)c(OC2OC(CO)C(O)C(O)C2O)c1` (configuration not stated), for which the growth in the experiment with NCI-H23 lung is 80.9%; in the experiment with NCI-H226 lung it was 96.4%; with HOP-62 NSCLC it was 73.9%; with NCI-H460 lung, 102%; in the experiment on HOP-92 NSCLC, 82%; in the experiment on NCI-H522 lung, -63.5% (active). The growth with A549/ATCC NSCLC was 86%; in the experiment with 786-0 renal, 81.7%.

These data come from PubChem BioAssay (NCI).
